Shiga toxin inh: Shiga toxin inhibition; Vero cells, Shiga toxin protein synthesis inhibition reporter; AID 2315; inhibition, % at 38.7 µM; 9.2% of 290,000 active; in the data active means inhibition mostly above about 28%, no sharp cut-off; inactive means mostly below about 43%; further: 0% is about no effect
SARS PLP yeast: inhibitors of SARS-CoV papain-like protease in yeast | S. cerevisiae expressing SARS-CoV PLpro, growth rescue | Potency, µM (top dose mostly 32.9 µM), for the others: at the highest dose activity, positive = growth rescue, most hits filed as activators | 0.19% of 330,000 active; calls by dose curve; further: potency means the concentration at half of the fitted maximal effect; 0% is about no effect; nearly all actives have a fitted effect of over 55% in size
AMA1 RON2 block: AMA1-RON2 (P. falciparum) interaction inhibition | AlphaScreen AMA1-biotinylated RON2 peptide binding | AID 720542 | 0.2% of 360,000 active | Potency, µM (doses to about 58.2 µM), inactives show top-dose activity change, negative = inhibition, hits mostly inhibitors;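 further: potency means the concentration at half of the fitted maximal effect; 0% = vehicle wells and -100% = peptide control; nearly all actives have a fitted effect of over 45% in size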
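AMA1 (3D7) with his tag at 25 nM final met compounds first, then biotinylated RON2 peptide at 25 nM; detection used donor plus acceptor beads, 10 µg/mL apiece, read by AlphaScreen after 30 min at room temperature.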
Pf growth 48h: P. falciparum growth inhibition at 48 hours (one generation). 5.9% of 310,000 active. Potency, µM (titrated, usually from 28.7 µM), without a hit: at the highest dose activity change, negative = inhibition, most hits filed as inhibitors. P. falciparum luciferase growth in erythrocytes, 48 h. AID 504832; further: potency means the concentration at half of the fitted maximal effect; on the % scale 0 is the no-effect control and ±100 the full control effect
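In quantitative HTS format, infected erythrocytes bearing luciferase-reporter parasites were treated for a single generation at 37 C. Luminescence after adding detection reagent served as the growth measure.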
CHX counter: affects cycloheximide protein synthesis inhibition readout, counter-screen. 12% of 300,000 active. max response, %. cell reporter, cycloheximide protein synthesis inhibition counterscreen; in the data active means max response mostly above about 13%, no sharp cut-off; inactive means mostly below about 14%; further: read at 38.3 µM for the half of the compounds with a filed dose; 0% is about no effect
Pf growth 96h: P. falciparum growth inhibition at 96 hours. 6.9% of 320,000 active. Potency, µM (series often up to 28.7 µM), inactives show at the top dose activity change, negative = inhibition, usual class: inhibitors. P. falciparum luciferase reporter growth, 96 h; further: potency means the concentration at half of the fitted maximal effect; on the % scale 0 is the no-effect control and ±100 the full control effect
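Cell-based qHTS: luciferase-tagged P. falciparum in erythrocytes (2% hematocrit, 0.05% parasitemia final) incubated with compounds for 96 hours, 37 C, 5% CO2; luciferase detection reagent then added and luminescence measured.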
Starred values were filed as active, the others as inactive; i = inactive; ? = inconclusive; / = no result given; [ ] = remark or other dose. Hits are enriched below; roughly 19% of the tested compounds scored in any of these assays. Unless noted, the call rests on the fitted dose curve; in most records, active means well fitted curve in the direction sought with a large enough effect; inconclusive means small, poorly fitted or top-dose-only effect, or another doubt; inactive means no such curve, though single readings can be large; an effect the other way counts as inactive or inconclusive.

SMILES	Shiga toxin inh	SARS PLP yeast	AMA1 RON2 block	Pf growth 48h	CHX counter	Pf growth 96h
Cc1cc(C)n2nc(C(=O)Nc3ccc4c(c3)OCO4)cc2n1	70*	-7%	12%	/	34*	127%
Cc1ccccc1C(=O)NC(NC(=S)Nc1ccc(S(N)(=O)=O)cc1)C(Cl)(Cl)Cl (stereo not given)	-11	5%	0%	?	-1	?
NC1=NC(=O)/C(=C/c2cc(Br)c(O)c(Br)c2)S1	108	4%	-4%	5%	35	?
Cc1ncc(CO)c(CNc2ccc(-c3nc4ccccc4[nH]3)cc2)c1O	28	1%	-4%	?	16*	-24%
O=C(c1cc(-c2cccc(Br)c2)nc2ccccc12)N1CCCC1	16	-15%	-8%	?	25	87%
O=S(=O)(Nc1ccccn1)c1ccc(-n2cccn2)cc1	-14	4%	0%	12%	-4	-12%
CC(C)(C)c1ccc(-c2csc(NNC3=NCCCCC3)n2)cc1	30	-8%	-27%	10µM*	20*	/
Cc1ccc(C(=O)Nc2ccc3c(c2)CCC3)o1	99*	-7%	0%	223%	63*	/
COc1cc(C)c(CN2CCN(CC(=O)Nc3ccccc3C(=O)NC3CC3)CC2)cc1OC	/	-6%	3%	?	/	?
CCOC(=O)NC(=O)C(/C=N/c1sccc1C(=O)OC)=C(\C)O	18	2%	7%	2%	5	19%
COCCn1c(-c2ccccc2)csc1=Nc1cccnc1	-6	-9%	-8%	?	9	?
Cc1ccc(NC(=O)COc2coc(CN3CCN(c4ccccc4)CC3)cc2=O)cc1	/	8%	-4%	?	/	4.7µM*
O=c1c2ccccc2cnn1-c1ccc2ccccc2c1	98*	-3%	8%	296%	33*	/
O=C(O)c1cccc(-c2ccc(/C=N/NC(=O)c3cccnc3)o2)c1	171*	4%	79%	32%	83*	16%
Cc1csc(=O)n1CC(=O)OCC(=O)c1ccc(Br)cc1	/	-2%	-10%	-2%	/	22%
Cc1ccc2[nH]c3c(=O)n(N)c(=O)[nH]c3c2c1	-7	0%	10%	9%	-1	21%
CC1CN(C(=O)CSc2nnc(-c3ccc(Cl)cc3)n2C)CC(C)O1 (stereo not given)	55	2%	-4%	3%	20*	31%
Fc1cccc(Cl)c1/C=C/c1cnc2ccccc2n1	75*	-1%	6%	/	48*	28%
CC(=O)NC(Cc1ccc(C)cc1)C(=O)NC1CCN(S(=O)(=O)c2ccccc2)CC1 (stereo not given)	23	-1%	7%	5%	-4	3%
O=C(Nc1nc(OCC(F)(F)F)cnc1/C=C\c1ccccc1)c1ccccc1	/	/	14%	/	/	/
O=[N+]([O-])c1ccc(N2CCc3ccccc3C2)cc1	/	-4%	-5%	37%	26*	0%
Oc1ccc(O)c(Cc2nc3ccccc3s2)c1	43*	1%	-29%	?	32*	-4%
O=C(NC(=S)Nc1ccc(S(=O)(=O)Nc2nccs2)cc1)c1cccnc1	-9	3%	31%	-2%	1	69%
Cc1ccc2nc(C)cc(N/N=C/c3cccnc3)c2c1	20	-1%	8%	3%	-5	19%
COc1ccc(CC(=O)Nc2cc(S(=O)(=O)N3CCOCC3)ccc2N2CCOCC2)cc1OC	/	/	-2%	/	/	/
SMILES	Shiga toxin inh	SARS PLP yeast	AMA1 RON2 block	Pf growth 48h	CHX counter	Pf growth 96h
CSc1cccc(NC(=O)CCCOc2ccc(Cl)cc2C)c1	14	5%	9%	-7%	-3	23%
COc1ccc2cc3cc(C(=O)NCCc4ccc(OC)c(OC)c4)oc3nc2c1	-15	-1%	10%	?	-5	34%
CC(C)c1ccc(NC(=O)Nc2nc(C(N)c3ccccc3Cl)cs2)cc1 (stereo not given)	/	/	73%	/	/	/
CCNC(=O)COc1cccc2ccccc12	-16	-4%	5%	/	-2	20%
COc1ccc(C2C(C#N)=C(N)N(N(C)C)C3=C2C(=O)CCC3)cc1 (stereo not given)	-12	0%	-4%	-1%	-6	2.3µM*
COc1ccc2c(c1)OC(c1ccccc1)(C(F)(F)F)NC2=O (stereo not given)	10	-5%	6%	2.9µM*	-4	?
CC(=O)Nc1ccc(N/C=C2/CCCC2=O)cc1	49*	0%	-12%	28%	11*	0%
CCn1c2ccc(C)cc2c2nc3cc(C(=O)O)ccc3nc21	61*	-101%	0%	94%	44*	i
CCOc1cc(OCC)cc(C(=O)NCc2ccco2)c1	-6	-5%	-10%	13%	1	?
COc1ccc(CNCc2c(O)c(Cl)cc3c(C)c(C)c(=O)oc23)c(OC)c1	-11	1%	19%	?	11	?
CCOC(=O)Nc1ccc(S(=O)(=O)Nc2cc(C)nc(C)n2)cc1	-3	0%	-9%	/	-3	-12%
Cc1c(/C(O)=C2\C(=O)C(=O)N(CCN(C)C)C2c2cccnc2)cnn1-c1ccccc1 (stereo not given)	13	5%	0%	65%	15*	?
CCc1ccccc1NC(=O)c1cc(C2CC2)on1	47	-9%	2%	/	11*	1%
COC(=O)c1ccc(NC(=O)CCOc2ccccc2)cc1	37	-1%	1%	16%	22*	-3%[5.75 µM]
Cc1ccc(-c2nn(-c3ccccc3)cc2C(=O)Nc2ccc(C(=O)O)cc2)cc1	48*	-1%	-17%	85%	21*	?
COc1cc(C(CCN2CCOCC2)c2c(OC)cc(OC)c3c2OC(=O)CC3c2ccc(N(C)C)cc2)cc(OC)c1OC (stereo not given)	-21	1%	20µM*	?	5	?
CN(CCc1ccccn1)C(=O)CC1C(=O)NCCN1Cc1ccc(-c2ccccc2)cc1 (stereo not given)	11	-3%	8%	?	1	12µM*
CCOc1ccc(S(=O)(=O)N2CCOCC2)cc1NC(=O)CN1C(=O)NC(CC)(c2ccccc2)C1=O (stereo not given)	-10	-6%	7%	12µM*	1	?
COc1ccc(OC)c(C2N(c3ccc(Cl)cc3)C(=O)C3CCCN32)c1 (stereo not given)	18	15%	-12%	-2%	-6	9.3µM*
CCOC(=O)C1CCN(CC(=O)N2CCc3ccccc32)CC1	16	1%	2%	0%	-1	14%
CCOC(=O)Nc1cc2c(cc1[N+](=O)[O-])-c1ccccc1C2=O	/	/	-1%	/	/	/
C[C@@H]1CN([C@H](C)CO)C(=O)CCCn2cc(nn2)CO[C@H]1CN(C)S(=O)(=O)c1cccs1	/	/	19%	/	/	/
Oc1ccccc1/C=N/Nc1cc(N2CCCC2)nc(N2CCCC2)n1	30	-10%	-9%	2.1µM*	12*	173%
Cn1c(N)c(C(=O)COC(=O)COc2ccc(Cl)cc2Cl)c(=O)n(C)c1=O	/	9%	-9%	/	/	/
